Results filed as inconclusive are left out. A number with no mark means an inactive call. Active and inactive are the calls of the source. Calls follow the shape of the dose curve; as a rule, active = well fitted inhibition curve with a large enough effect; inconclusive = small, poorly fitted or top-dose-only effect; inactive = no such curve, though single readings can be large or run the other way.
Each compound was assayed on Zika virus NS2B-NS3 protease (linked construct) (assay: Primary screen NINDS Rhodamine qHTS for Zika virus inhibitors (AID 1347160; also: nearly all actives have a fitted effect of over 55% in size)). Details: purified NS2B-NS3 protease, Rhodamine110 substrate fluorescence; series mostly up to 57.1 µM; activity change, negative = inhibition: at the top concentration.
Procedure, shortened: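 Rhodamine110-peptide cleavage (1.5 µM substrate) by 25 nM linked NS2B-NS3 enzyme at pH 8.0 (Tris, Tween 20), after 15 min RT preincubation with compounds; 15-min fluorescence change normalized to controls and Hill-fitted.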
% is scaled to controls: 0 for no effect and ±100 for the full control effect; potency is read from the fitted curve at half-maximal effect.

| Compound | activity change, negative = inhibition | Potency | outcome |
| --- | --- | --- | --- |
| COc1ccccc1-n1c(SCC(=O)Nc2nc3ccc(C)cc3s2)nc2c(c1=O)SCC2 | 42% [at 33.1 µM] | – | – |
| CC(C)=CC/C=C(/C)[C@H]1CC[C@]2(C)[C@@H]1[C@H](O)CC1[C@@]3(C)CC[C@H](O)C(C)(C)[C@@H]3[C@@H](O[C@@H]3O[C@H](CO)[C@@H](O)[C@H](O)[C@H]3O[C@@H]3O[C@@H](C)[C@H](O)[C@@H](O)[C@H]3O)C[C@]12C (some centres undefined) | -7.19% [at 15.1 µM] | – | – |
| C[C@@H]1O[C@@H](O[C@H]2[C@H](OC(=O)[C@]34CCC(C)(C)C[C@H]3C3=CCC5[C@@]6(C)C[C@H](O)[C@H](O[C@@H]7O[C@H](CO)[C@@H](O[C@@H]8O[C@H](CO)[C@@H](O)[C@H](O)[C@H]8O)[C@H](O)[C@H]7O)[C@@](C)(CO)C6[C@H](O)C[C@@]5(C)[C@]3(C)C[C@H]4O)OC[C@H](O)[C@@H]2O)[C@H](O)[C@H](O)[C@H]1O[C@@H]1OC[C@@H](O)[C@H](O[C@@H]2OC[C@](O)(CO)[C@H]2O)[C@H]1O (some centres undefined) | -19.4% [at 10.7 µM] | – | – |
| CC[C@H]1OC(=O)[C@H](C)[C@@H](O[C@H]2C[C@@](C)(OC)[C@@H](O)[C@H](C)O2)[C@H](C)[C@@H](O[C@@H]2O[C@H](C)C[C@H](N(C)C)[C@H]2O)[C@@](C)(O)C[C@@H](C)[C@@H]2N[C@@H](COCCOC)OC([C@H]2C)[C@]1(C)O | 22.3% | – | – |
| CC(=O)Oc1cc2c(s1)CCN([C@H](C(=O)C1CC1)c1ccccc1F)C2 | 15.8% | – | – |
| c1ccc(C(OC2CCN(CCCc3nn[nH]n3)CC2)c2ccccc2)cc1 | 5.35% | – | – |
| OC[C@H]1O[C@@H](OC(CCCCc2ccc(O)cc2)CCc2ccc(O)cc2)[C@H](O[C@@H]2OC[C@](O)(CO)[C@H]2O)[C@@H](O)[C@@H]1O (some centres undefined) | 12.8% [at 15.1 µM] | – | – |
| COC1CC(OC2CCC3(C)C(=CCC4C3CCC3(C)C(C(C)O)CCC43O)C2)OC(C)C1OC1OC(C)C(OC2OC(COC3OC(COC4OC(CO)C(O)C(O)C4O)C(O)C(O)C3O)C(O)C(O)C2O)C(OC)C1O (centres undefined) | 11.3% [at 15.1 µM] | – | – |
| CC1(C)CCC(C)(C)c2cc([C@@H](O)C(=O)Nc3ccc(C(=O)O)cc3F)ccc21 | – | 14.1 µM (active) | – |
| CC(C)C1(O[C@@H]2O[C@H](CO)[C@@H](O)[C@H](O)[C@H]2O)CC=C(CO)CC1 (some centres undefined) | -16.8% [at 33.1 µM] | – | – |
| C[C@]1(O)CC[C@@H]2C(C(=O)O)=CO[C@@H](O[C@@H]3O[C@H](COC(=O)c4ccc(O)cc4)[C@@H](O)[C@H](O)[C@H]3O)[C@@H]21 | -24% [at 33.1 µM] | – | – |
| COC(=O)CC[C@@H](C)[C@H]1CC[C@H]2[C@@H]3CC(=O)[C@H]4C[C@H](OC(C)=O)CC[C@]4(C)[C@H]3CC[C@]12C | – | – | inactive |
| c1ccc(Nc2nc3c(s2)CCCc2[nH]ncc2-3)nc1 | 8.9% | – | – |
| C=C1C(O[C@@H]2O[C@H](CO)[C@@H](O)[C@H](O)[C@@H]2O)CC2C(C)(C)C(O)CCC2(C)C1CC/C(C)=C\CO (some centres undefined) | 10.4% [at 33.1 µM] | – | – |
| COC(=O)C1C(c2ccc(O)cc2)C(C(=O)OC)C1c1ccc(O)cc1 (centres undefined) | -19.8% [at 33.1 µM] | – | – |
| O=C1NC(Cc2ccc(O)cc2)C(=O)N2CCCC12 (centres undefined) | – | – | inactive |
| O=C(/C=C/c1ccc(O)cc1)OCC1=C[C@@H](O)[C@@H]2C=CO[C@@H](O[C@@H]3O[C@H](CO)[C@@H](O)[C@H](O)[C@H]3O)[C@H]12 | -21.2% [at 33.1 µM] | – | – |
| COC(=O)c1ccc(O[C@@H]2O[C@H](CO)[C@@H](O)[C@H](O)[C@H]2O)c(OC)c1 | -16.3% [at 33.1 µM] | – | – |
| CC(C)CC(=O)OC[C@H]1O[C@@](COC(=O)CC(C)C)(O[C@H]2O[C@H](CO)[C@@H](O)[C@H](O)[C@H]2OC(=O)CC(C)C)[C@@H](OC(=O)CC(C)C)[C@@H]1O | – | – | inactive [at 15.1 µM] |
| CC(c1c[nH]c2ccccc12)C(O)C(=O)O (centres undefined) | -27.6% | – | – |

| Compound | activity change, negative = inhibition | Potency | outcome |
| --- | --- | --- | --- |
| CC1CCC2C(C(=O)O)=CC3CC(C)(C)CC132 (centres undefined) | – | 25.1 µM (active) | – |
| CCNC(=O)[C@@H]1CCCN1C(=O)[C@H](CCCN=C(N)N)NC(=O)[C@H](CC(C)C)NC(=O)[C@@H](C)NC(=O)[C@H](Cc1ccc(O)cc1)NC(=O)[C@H](CO)NC(=O)[C@H](Cc1c[nH]c2ccccc12)NC(=O)[C@H](Cc1cnc[nH]1)NC(=O)[C@@H]1CCC(=O)N1 | 16% [at 33.1 µM] | – | – |
| CC(=O)O[C@@H]1[C@H]2[C@@H](OC(=O)c3ccccc3)[C@@H](C)C[C@]2(O)[C@H](OC(C)=O)[C@@]2(C)[C@@H]3CC(C)(C)C(=O)[C@]3(OC(C)=O)C[C@@]12C | -5.8% [at 15.1 µM] | – | – |
| CC1CCC2C(C)(C)C(O)CCC2(C)C12Cc1c(O)cc3c(c1O2)CN=C3N (centres undefined) | -10.7% [at 33.1 µM] | – | – |
| CCCn1cnc2c(NCc3ccccc3)nc(N[C@H](CC)CO)nc21 | 17.2% | – | – |
| C[C@H]1[C@H](C)CC[C@]2(C(=O)O[C@@H]3O[C@H](CO)[C@@H](O)[C@H](O)[C@H]3O)CC[C@]3(C(=O)O)C(=CCC4[C@@]5(C)CC[C@H](O[C@@H]6O[C@H](CO)[C@@H](O)[C@H](O)[C@H]6O)C(C)(C)C5CC[C@]43C)[C@H]12 (some centres undefined) | -20% [at 15.1 µM] | – | – |
| CC1CCCC2OC2C(=O)c2c(O)cc(O)cc2CC(=O)O1 (centres undefined) | – | – | inactive |
| COc1ccc2cc(OCC3(C(=O)O)CN(C(=O)c4ccc(F)cc4)C3)ccc2c1 | -24.5% | – | – |
| CC(=O)C1CCC2(C)C3=C(CCC12C)C1(C)CCC(=O)C(C)(C)C1CC3 (centres undefined) | -9.09% [at 33.1 µM] | – | – |
| COC1=Cc2c(nc3n(c2=O)C(C)C(=O)NC3(O)C(C)C)OC=C1 (centres undefined) | 12.6% [at 33.1 µM] | – | – |
| C[C@@H]1O[C@@H](O[C@H]2[C@H](O[C@H]3[C@H](O[C@H]4CC[C@@]5(CO)C(CC[C@]6(C)C5CC=C5C7CC(C)(C)C[C@@H](O)[C@]7(C)CC[C@]56C)C4(C)C)O[C@H](C(=O)O)[C@@H](O)[C@@H]3O)OC[C@@H](O)[C@@H]2O)[C@H](O)[C@H](O)[C@H]1O (some centres undefined) | -8.64% [at 15.1 µM] | – | – |
| COc1c(C)c(OCC=C(C)C)cc2c1C(=O)NC2=O | -22.7% | – | – |
| COc1cc(/C=C/C(=O)OC2CC(C)=C(C(=O)O)/C2=C/CO[C@@H]2O[C@H](CO)[C@@H](O)[C@H](O)[C@H]2O)ccc1O (some centres undefined) | -26% [at 33.1 µM] | – | – |
| CC1(C)CC[C@]2(C(=O)O)CC[C@]3(C)C(=CCC4[C@@]5(C)CCC(O[C@@H]6OC[C@H](O)[C@H](O)[C@H]6O[C@@H]6O[C@H](CO)[C@@H](O)[C@H](O)[C@H]6O)[C@@](C)(CO)C5CC[C@]43C)[C@@H]2C1 (some centres undefined) | – | – | inactive [at 15.1 µM] |
| NCCCC[C@H](NC(=O)[C@@H]1Cc2ccccc2CN1C(=O)CCC(=O)c1ccccc1)C(=O)NCC(c1ccccc1)c1ccccc1 | 109% | – | – |
| NS(=O)(=O)NCCNc1nonc1C(=Nc1ccc(F)c(Br)c1)NO | – | inactive | – |
| COC(=O)c1cc(CN2CCN(C(=N)N)CC2)cc(C(=O)N2CCN(C(=O)c3ccc(C(=N)N)cc3)CC2)c1 | 67.3% | – | – |
| C[C@@H]1CCC2C(C)(C)[C@H](O)CC[C@]2(C)[C@@]12Cc1c(O)cc3c(c1O2)CN(CCO)C3=O (some centres undefined) | -4.55% [at 33.1 µM] | – | – |
| CC(C)C1=CC2=CCC3[C@](C)(CCC[C@@]3(C)C(=O)O)C2CC1=O (some centres undefined) | -12.3% [at 33.1 µM] | – | – |
